Assay [1] is described as follows: probe aLefty2 binding to arrayed compounds – biochemical, biotinylated probe, 635/667 nm fluorescence, primary screen (AID 1094).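 Further: score merges spot fluorescence near 667 nm with spot signal-to-noise ratio.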 The note with it: small-molecule microarray, higher = more signal.
The subject of assay [2] is Noggin (protein binding on small-molecule microarray). Description: small molecules binding Noggin protein – biochemical, 635/667 nm fluorescence, primary screen (AID 1095).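 Further: score merges 667 nm feature fluorescence with signal to noise over triplicate slides.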 The note with it: 635 nm fluorescence, higher = more signal.
Assay [3] deals with Neurogenic locus notch homolog protein 3 (Homo sapiens) (UniProt Q9UM47). Kind of assay: small molecules binding NOTCH3 protein – biochemical, 635/667 nm fluorescence, primary screen (AID 1096). The note with it: small-molecule microarray, 635 nm fluorescence, higher = more signal.
Chain of Neurogenic locus notch homolog protein 3 (Homo sapiens) (Q9UM47 whole entry, looked up): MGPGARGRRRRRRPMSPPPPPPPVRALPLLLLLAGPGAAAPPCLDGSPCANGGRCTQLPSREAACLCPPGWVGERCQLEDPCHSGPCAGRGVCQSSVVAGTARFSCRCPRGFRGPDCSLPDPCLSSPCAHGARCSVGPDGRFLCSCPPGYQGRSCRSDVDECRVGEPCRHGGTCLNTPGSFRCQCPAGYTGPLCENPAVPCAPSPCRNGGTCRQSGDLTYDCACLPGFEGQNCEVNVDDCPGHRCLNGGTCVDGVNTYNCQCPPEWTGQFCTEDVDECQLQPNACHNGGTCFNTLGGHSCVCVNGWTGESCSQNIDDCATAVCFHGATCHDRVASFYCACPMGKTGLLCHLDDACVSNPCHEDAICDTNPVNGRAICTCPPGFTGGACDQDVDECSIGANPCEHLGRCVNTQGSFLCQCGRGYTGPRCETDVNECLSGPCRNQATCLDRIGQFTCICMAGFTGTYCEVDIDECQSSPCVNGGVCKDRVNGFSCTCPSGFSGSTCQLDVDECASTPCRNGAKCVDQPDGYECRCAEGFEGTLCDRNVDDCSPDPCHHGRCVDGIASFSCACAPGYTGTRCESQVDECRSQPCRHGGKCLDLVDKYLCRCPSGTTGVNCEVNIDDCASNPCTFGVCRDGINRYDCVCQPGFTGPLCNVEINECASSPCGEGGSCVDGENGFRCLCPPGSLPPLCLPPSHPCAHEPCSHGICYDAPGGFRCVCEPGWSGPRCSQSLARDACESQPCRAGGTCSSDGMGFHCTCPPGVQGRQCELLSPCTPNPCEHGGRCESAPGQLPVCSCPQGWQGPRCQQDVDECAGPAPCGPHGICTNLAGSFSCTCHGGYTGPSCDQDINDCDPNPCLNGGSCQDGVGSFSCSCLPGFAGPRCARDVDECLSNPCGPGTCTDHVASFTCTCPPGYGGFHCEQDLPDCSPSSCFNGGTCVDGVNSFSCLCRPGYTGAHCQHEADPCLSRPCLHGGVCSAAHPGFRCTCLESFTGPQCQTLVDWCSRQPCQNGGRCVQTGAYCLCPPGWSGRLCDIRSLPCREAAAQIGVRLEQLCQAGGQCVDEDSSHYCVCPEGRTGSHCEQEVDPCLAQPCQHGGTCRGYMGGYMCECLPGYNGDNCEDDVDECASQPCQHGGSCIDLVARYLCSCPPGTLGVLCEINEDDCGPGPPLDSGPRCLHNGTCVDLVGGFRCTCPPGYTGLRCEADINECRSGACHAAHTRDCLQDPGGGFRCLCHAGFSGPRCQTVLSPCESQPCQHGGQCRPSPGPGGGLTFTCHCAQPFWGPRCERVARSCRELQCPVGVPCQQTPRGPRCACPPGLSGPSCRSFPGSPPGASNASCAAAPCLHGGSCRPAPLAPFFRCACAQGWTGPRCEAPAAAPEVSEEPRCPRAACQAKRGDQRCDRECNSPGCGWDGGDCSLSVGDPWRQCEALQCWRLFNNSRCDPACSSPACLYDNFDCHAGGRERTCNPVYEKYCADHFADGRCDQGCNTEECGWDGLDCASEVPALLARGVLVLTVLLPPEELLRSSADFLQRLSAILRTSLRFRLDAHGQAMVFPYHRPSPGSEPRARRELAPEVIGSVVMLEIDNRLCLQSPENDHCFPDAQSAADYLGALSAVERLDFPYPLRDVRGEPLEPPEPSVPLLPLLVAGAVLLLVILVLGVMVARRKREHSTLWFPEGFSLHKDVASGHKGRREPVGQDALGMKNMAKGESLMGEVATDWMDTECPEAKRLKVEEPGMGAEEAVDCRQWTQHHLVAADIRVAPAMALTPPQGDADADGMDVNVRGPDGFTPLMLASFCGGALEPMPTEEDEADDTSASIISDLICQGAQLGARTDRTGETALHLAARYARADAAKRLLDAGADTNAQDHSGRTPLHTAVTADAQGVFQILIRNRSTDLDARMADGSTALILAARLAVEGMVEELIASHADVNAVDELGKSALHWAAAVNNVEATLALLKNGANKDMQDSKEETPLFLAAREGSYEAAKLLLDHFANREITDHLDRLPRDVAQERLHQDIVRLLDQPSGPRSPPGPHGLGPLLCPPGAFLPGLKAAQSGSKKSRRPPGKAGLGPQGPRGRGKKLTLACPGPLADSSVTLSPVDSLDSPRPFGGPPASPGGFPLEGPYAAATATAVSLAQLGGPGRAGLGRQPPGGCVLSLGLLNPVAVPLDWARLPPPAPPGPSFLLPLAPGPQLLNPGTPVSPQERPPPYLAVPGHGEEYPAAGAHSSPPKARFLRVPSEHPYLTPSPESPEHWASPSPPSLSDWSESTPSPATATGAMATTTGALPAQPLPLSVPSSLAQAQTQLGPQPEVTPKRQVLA
Assay [4] is described as follows: probe aEGFR binding to arrayed compounds – biochemical, biotinylated probe, 635/667 nm fluorescence, primary screen (AID 1097).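 Further: probe is a biotinylated anti-EGFR antibody binding compounds printed on slides; score combines fluorescence near 667 nm and signal to noise of each spot.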 The note with it: small-molecule microarray, higher = more signal.
The subject of assay [5] is Plasmodium falciparum Sir2 (PF13_0152, Sir2A). Description: Plasmodium falciparum Sir2A binding compounds – biochemical, small-molecule microarray, 635 nm fluorescence, primary screen (AID 1098).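 Further: score merges spot fluorescence intensity with its signal-to-noise ratio.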 The note with it: fluorescence 635 nm, higher = more signal.
Assay [6] can be described thus: probe aDKK1 binding to arrayed compounds – biochemical, biotinylated probe, 635/667 nm fluorescence, primary screen (AID 1099).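 Further: score merges 667nm spot fluorescence with signal to noise across triplicate slides.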 The note with it: small-molecule microarray, higher = more signal.
Assay [7] can be described thus: probe aCHRDL2 binding to arrayed compounds – biochemical, biotinylated probe, 635/667 nm fluorescence, primary screen (AID 1100). The note with it: small-molecule microarray, higher = more signal.
Assay [8] can be described thus: change in splice reporter luminescence, either direction, cell-based, HEK293, spliceosome inhibition project, primary screen (AID 1101).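 Further: HEK293 cells carrying a splicing-competent luciferase reporter gene; test concentration not given here.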 The note with it: HEK293 splicing luciferase reporter, 24 h, higher = more signal, called active from +8 up or from −8 down.
The target of assay [9] is Fibroblast growth factor 10 (Homo sapiens) (UniProt O15520). Description: compounds binding fibroblast growth factor 10 – biochemical, small-molecule microarray, 635 nm fluorescence, primary screen (AID 1102). The note with it: FGF10 binding, fluorescence 635 nm, higher = more signal.
Chain of Fibroblast growth factor 10 (Homo sapiens) (O15520 whole entry, looked up): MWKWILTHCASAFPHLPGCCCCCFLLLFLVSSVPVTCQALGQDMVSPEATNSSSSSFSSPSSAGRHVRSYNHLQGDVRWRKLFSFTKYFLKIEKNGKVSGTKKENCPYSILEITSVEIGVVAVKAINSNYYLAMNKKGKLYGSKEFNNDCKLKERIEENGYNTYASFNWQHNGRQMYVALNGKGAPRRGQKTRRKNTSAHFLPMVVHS
Assay [10] concerns glycogen synthase kinase-3 (GSK3A per assay name; protocol says GSK3B). Kind of assay: compounds binding glycogen synthase kinase-3 – biochemical, small-molecule microarray, 635 nm fluorescence, GSK3A, primary screen (AID 1103). Further: the record names both GSK3A and GSK3B. The note with it: fluorescence 635 nm, higher = more signal.
For assay [11], the target named is Epidermal growth factor receptor (Homo sapiens) (UniProt P00533). Description: compounds binding epidermal growth factor receptor – biochemical, small-molecule microarray, 635 nm fluorescence, primary screen (AID 1104).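 Further: score merges 667 nm emission intensity with spot signal to noise over triplicate slides.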 The note with it: EGFR binding, higher = more signal.
Chain of Epidermal growth factor receptor (Homo sapiens) (P00533 whole entry, looked up): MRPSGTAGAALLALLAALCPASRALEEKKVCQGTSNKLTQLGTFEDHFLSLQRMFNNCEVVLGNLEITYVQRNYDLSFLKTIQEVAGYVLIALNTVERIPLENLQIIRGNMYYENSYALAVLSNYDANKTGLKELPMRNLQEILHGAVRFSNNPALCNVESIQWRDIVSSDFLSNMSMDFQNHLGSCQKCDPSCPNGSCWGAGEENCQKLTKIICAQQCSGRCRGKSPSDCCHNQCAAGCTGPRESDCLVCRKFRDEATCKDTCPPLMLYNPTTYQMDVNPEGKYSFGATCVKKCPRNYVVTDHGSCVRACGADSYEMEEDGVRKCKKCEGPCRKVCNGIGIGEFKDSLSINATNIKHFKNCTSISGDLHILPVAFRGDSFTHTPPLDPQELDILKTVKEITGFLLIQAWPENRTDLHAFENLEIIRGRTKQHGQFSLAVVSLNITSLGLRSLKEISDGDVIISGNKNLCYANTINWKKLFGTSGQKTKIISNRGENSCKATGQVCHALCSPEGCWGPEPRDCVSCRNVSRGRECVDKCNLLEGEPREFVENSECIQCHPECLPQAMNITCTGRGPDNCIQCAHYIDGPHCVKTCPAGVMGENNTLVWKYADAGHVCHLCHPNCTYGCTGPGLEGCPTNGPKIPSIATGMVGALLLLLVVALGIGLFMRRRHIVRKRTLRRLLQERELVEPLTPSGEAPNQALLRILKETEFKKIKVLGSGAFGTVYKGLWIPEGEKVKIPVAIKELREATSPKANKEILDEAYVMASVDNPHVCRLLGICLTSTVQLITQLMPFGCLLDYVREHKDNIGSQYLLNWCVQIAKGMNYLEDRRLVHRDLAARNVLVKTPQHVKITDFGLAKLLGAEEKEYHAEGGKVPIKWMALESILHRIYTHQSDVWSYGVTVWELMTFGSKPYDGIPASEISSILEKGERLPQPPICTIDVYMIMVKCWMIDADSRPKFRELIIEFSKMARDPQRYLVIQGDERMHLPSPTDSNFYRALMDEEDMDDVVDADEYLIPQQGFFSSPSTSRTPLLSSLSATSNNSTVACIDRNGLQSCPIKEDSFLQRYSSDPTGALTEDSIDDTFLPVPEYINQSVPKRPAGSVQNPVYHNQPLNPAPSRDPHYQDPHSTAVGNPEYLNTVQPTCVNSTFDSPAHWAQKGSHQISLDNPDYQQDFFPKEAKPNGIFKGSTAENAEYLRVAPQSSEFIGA
The target of assay [12] is Follistatin-related protein 3 (Homo sapiens) (UniProt O95633). Description: compounds binding follistatin-related protein 3 – biochemical, small-molecule microarray, 635 nm fluorescence, primary screen (AID 1105).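 Further: score merges emission near 667 nm and signal to noise per printed spot across three slides.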 The note with it: FSTL3 binding, higher = more signal.
Chain of Follistatin-related protein 3 (Homo sapiens) (O95633 whole entry, looked up): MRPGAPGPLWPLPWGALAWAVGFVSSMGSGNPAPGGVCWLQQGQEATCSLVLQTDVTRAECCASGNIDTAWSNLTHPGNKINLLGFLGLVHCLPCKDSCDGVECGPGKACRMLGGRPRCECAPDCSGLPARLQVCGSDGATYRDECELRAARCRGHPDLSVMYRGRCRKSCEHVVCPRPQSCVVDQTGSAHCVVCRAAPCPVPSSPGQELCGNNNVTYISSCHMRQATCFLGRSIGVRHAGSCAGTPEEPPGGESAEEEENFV
Assay [13] deals with Dickkopf-related protein 1 (Homo sapiens) (UniProt O94907). Kind of assay: small molecules binding DKK1 protein – biochemical, small-molecule microarray, 635 nm fluorescence scan, primary screen (AID 1106).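 Further: score merges emission near 667 nm with signal to noise over three replicate slides.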 The note with it: higher = more signal.
Chain of Dickkopf-related protein 1 (Homo sapiens) (O94907 whole entry, looked up): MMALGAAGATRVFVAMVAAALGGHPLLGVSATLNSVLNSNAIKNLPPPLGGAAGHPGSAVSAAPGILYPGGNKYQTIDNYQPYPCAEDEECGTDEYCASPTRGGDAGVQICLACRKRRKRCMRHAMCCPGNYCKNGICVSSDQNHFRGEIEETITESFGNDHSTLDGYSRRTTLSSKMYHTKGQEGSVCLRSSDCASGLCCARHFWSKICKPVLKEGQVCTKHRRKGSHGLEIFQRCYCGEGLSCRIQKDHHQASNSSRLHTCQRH
Assay [14] deals with Inhibin beta A chain (activin A). Kind of assay: small molecules binding activin A – biochemical, small-molecule microarray, 635 nm fluorescence scan, primary screen (AID 1107).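 Further: mouse activin A protein probed at 4.33 µg/mL on printed slides; score merges bound-protein fluorescence near 667 nm with spot signal-to-noise.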 The note with it: INHBA, higher = more signal.
Assay [15] deals with Human papillomavirus type 1a protein E7 (residues 44-93). Kind of assay: small molecules binding HPV E7 44-93 – biochemical, small-molecule microarray, residues 44-93, 635 nm fluorescence, primary screen (AID 1108).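 Further: E7 fragment applied at 1 µg/mL in TBST for 1 h at 4 C; score combines spot fluorescence with its signal to noise ratio.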 The note with it: fluorescence 635 nm, higher = more signal.
A short description of assay [16]: hepatitis C replication reporter changes, two-sided – Huh7 cells, luciferase reporter, HCV replication inhibitor project, primary screen (AID 1109).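 Further: huh7 hepatoma cells harbouring a luciferase neomycin HCV replicon reporter; luciferase luminescence as measure of HCV replicon replication; test concentration not given here.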 The note with it: Huh7 HCV replicon luciferase reporter, 48 h; higher = more signal.
Assay [17] has as its target Left-right determination factor 2 (Homo sapiens) (UniProt O00292). Kind of assay: small molecules binding LEFTY2 protein – biochemical, small-molecule microarray, 635 nm fluorescence scan, primary screen (AID 1110). The note with it: higher = more signal.
The target in assay [18] is Calmodulin-1 (Homo sapiens) (UniProt P0DP23). Kind of assay: small molecules binding calmodulin-1 with EGTA – biochemical, small-molecule microarray, Cy5-labelled CALM1, profiling panel (AID 1111).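 Further: labelled calmodulin applied in Tris saline Tween buffer holding calcium plus EGTA and DTT.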 The note with it: Cy5-CALM1 binding fluorescence, higher = more signal.
Assay [19] has the same target. Kind of assay: small molecules binding Ca-loaded calmodulin-1 – biochemical, small-molecule microarray, Cy5-labelled CALM1, plus calcium, artefact control for SMM control-protein annotation, profiling panel (AID 1112).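 Further: score merges spot fluorescence with signal to noise from triplicate slides.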 The note with it: Cy5-CALM1 binding fluorescence, higher = more signal.
Assay [20] is described as follows: probe aWnt5a binding to arrayed compounds – biochemical, biotinylated probe, 635/667 nm fluorescence, primary screen (AID 1113).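 Further: score merges 667 nm fluorescence intensity with signal-to-noise per printed feature.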 The note with it: small-molecule microarray, higher = more signal.

Each structure is given as a SMILES string. The source made the active and inactive calls.

Chain of Left-right determination factor 2 (Homo sapiens) (O00292 whole entry, looked up): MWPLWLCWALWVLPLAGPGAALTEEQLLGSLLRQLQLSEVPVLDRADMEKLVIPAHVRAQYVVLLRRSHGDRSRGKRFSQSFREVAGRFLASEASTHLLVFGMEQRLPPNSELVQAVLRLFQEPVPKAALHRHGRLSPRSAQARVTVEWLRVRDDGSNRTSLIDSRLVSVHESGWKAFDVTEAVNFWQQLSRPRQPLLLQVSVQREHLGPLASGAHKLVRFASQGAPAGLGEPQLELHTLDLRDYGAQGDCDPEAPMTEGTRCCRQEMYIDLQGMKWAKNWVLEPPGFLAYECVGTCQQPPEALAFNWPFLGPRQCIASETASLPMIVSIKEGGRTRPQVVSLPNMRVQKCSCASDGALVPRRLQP

Regarding `CCOC(=O)C[C@H]1[C@H](OC(=O)c2ccc(-c3ccccc3)cc2)[C@@H](NC(=O)C2CCCCC2)c2cc(OCCCO)ccc2N1C(=O)c1ccc2ccccc2n1`, the composite z-score is 0.0366 in assay [1]; 0.0692 in [2]; 1.1 in [3]; -0.0631 in [4]; 0.13 in [5]; 0.414 in assay [6]. For the same compound, the composite z-score in [7] turned out to be 0.111; in assay [9], 0.651; in assay [10], 0.708; in [11], 0.0502; in assay [12], 0.392; in assay [13], 1.12. The composite z-score is -0.167 in assay [14]; 1.19 in assay [15]; 0.197 in assay [17]; 1.24 in assay [18]; 0.854 in assay [19]; 0.0102 in assay [20]. Also, the z-score in [8] was -1.65 (inactive); in assay [16], -0.241.
For the compound `COCCOC(=O)N1C(=O)[C@@]2(c3cc(C#CCNC(N)=O)ccc31)[C@H](c1ccccc1OCCO)N1[C@H](c3ccccc3)[C@H](c3ccccc3)OC(=O)[C@H]1[C@@H]2C(=O)Nc1nc2ccccc2s1`, the composite z-score in [1] is 0.136; in assay [2], 0.345; in assay [3], 0.799; in assay [4] it was -0.0732; in assay [5], 0.852; in assay [6] it was 0.868. The composite z-score was 1.13 in [7]; 0.141 in assay [9]; 0.218 in assay [10]; 0.135 in assay [11]; 0.572 in assay [12]; 0.505 in [13]. Besides, the composite z-score in [14] was 0.887; in [15], 0.872; in assay [17], 0.163; in assay [18] it was 1.58; in assay [19] it was 1.14; in [20] it was -0.0758. For the same compound, the figures for the z-score in [8] and in [16] were -0.349 (inactive) and 0.048, respectively.
Turning to `C=C(C(=O)CC[C@H](OC(C)=O)c1ccc(CO)o1)C(C)C`, the composite z-score in [1] was -0.127; in [2], 0.512; in assay [3] it was -0.654; in [4] it was -0.181; in assay [5], 1.73; in [6], -0.272. In addition, the composite z-score in assay [7] was -0.476; in assay [9] it was 0.0843; in assay [10], 0.626; in assay [11] it was -0.986; in assay [12], -0.144; in assay [13], 0.24. Further, the composite z-score in [14] is 0.0011; in [15], -0.559; in [17], -0.586; in [18] it was -0.579; in [19], -0.758; in assay [20] it was -0.096. Moreover, the z-score is -1.4 (inactive) in assay [8] and -1.52 in [16].
Regarding `O=c1n(-c2ccccc2)c(=O)n2n1CC(COc1ccccc1)=C1[C@@H](CCc3ccccc3)OB(O)C[C@@H]12`, the composite z-score in assay [1] was -0.133; in assay [2] it was 0.814; in assay [3], 1.03; in assay [4], 0.0209; in assay [5], 0.812; in [6] it was -0.178. The composite z-score was -0.482 in assay [7]; 1.02 in assay [9]; 0.59 in assay [10]; 0.235 in assay [11]; 0.728 in [12]; 0.488 in [13]. The composite z-score in assay [14] turned out to be 0.0187; in [15], 0.398; in assay [17] it was 0.41; in [18], 0.0534; in assay [19] it was 0.205; in assay [20] it was 0.0181. Moreover, the z-score was -1.14 (inactive) in assay [8] and -1.91 in [16].
Regarding `CO[C@H]1O[C@H](CO)[C@@H](OC(=O)Nc2ccccc2)[C@H](OC(=O)Nc2ccccc2-c2ccccc2)[C@@H]1OC(=O)Nc1ccccc1-c1ccccc1`, the composite z-score in [1] amounted to 0.0623; in assay [2] it was 0.926; in [3] it was 1.06; in assay [4], 0.423; in assay [5] it was 1.36; in assay [6] it was 0.318. Besides, the composite z-score came out at 0.464 in assay [7]; 1.19 in assay [9]; 1.32 in assay [10]; 0.561 in assay [11]; 1.16 in [12]; 0.621 in assay [13]. Besides, the composite z-score in assay [14] is 0.522; in [15] it was 0.781; in assay [17] it was 0.986; in [18] it was 1.95; in assay [19], 0.357; in [20], 0.131. Further, the results for the z-score in assay [8] and in [16] were -1.05 (inactive) and -3.09, respectively.

The values above are taken from PubChem BioAssay.
